The sample as a whole holds a higher share of hits than the screen did.
LmPK inh – LmPK (Leishmania mexicana) enzyme inhibition; AID 1721; Q27686; 290,000 compounds, 0.37% hits; purified LmPK, Kinase-Glo ATP luminescence, 1 h; Potency, µM (series often up to 57.5 µM), for the others: at the top dose activity change, negative = inhibition, usual class: inhibitors; note: potency is the fitted concentration of half-maximal effect; % is set by controls: 0 for no effect and ±100 for the full control effect
Target sequence (Q27686 whole entry, looked up): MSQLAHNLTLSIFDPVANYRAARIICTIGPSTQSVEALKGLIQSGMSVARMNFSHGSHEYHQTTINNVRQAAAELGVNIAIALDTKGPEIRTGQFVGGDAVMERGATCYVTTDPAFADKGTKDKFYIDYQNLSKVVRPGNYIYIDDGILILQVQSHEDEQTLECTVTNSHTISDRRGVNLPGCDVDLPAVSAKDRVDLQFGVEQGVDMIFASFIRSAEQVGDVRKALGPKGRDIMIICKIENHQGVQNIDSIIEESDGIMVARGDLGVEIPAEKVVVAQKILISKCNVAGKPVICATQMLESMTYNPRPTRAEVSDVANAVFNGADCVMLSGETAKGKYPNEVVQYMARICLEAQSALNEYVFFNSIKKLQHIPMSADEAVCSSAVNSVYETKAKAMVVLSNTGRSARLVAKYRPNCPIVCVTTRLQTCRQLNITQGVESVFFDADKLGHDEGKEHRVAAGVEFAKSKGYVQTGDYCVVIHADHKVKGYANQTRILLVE
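Pyruvate kinase activity monitored as ATP production (luciferase luminescence). Conditions: 0.1 nM enzyme, 0.5 mM PEP, 0.1 mM ADP, 1 h, RT; normalized against uninhibited and no-enzyme wells.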
TbPYK inhibitor – inhibitors of Trypanosoma brucei pyruvate kinase | Q57TT1 | TbPYK enzyme, Kinase-Glo Plus ATP luminescence, 45 min | Potency, µM (highest dose often 76.8 µM), without a hit: top-dose activity, negative = inhibition, usual class: inhibitors | 410,000 compounds, 0.12% hits; note: potency is the fitted concentration of half-maximal effect; % is set by controls: 0 for no effect and ±100 for the full control effect; nearly all actives have a fitted effect of over 50% in size
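Readout: single end-point luminescence (Kinase-Glo Plus, 10 min). Reaction conditions were TbPYK/substrate plus 130 uM ADP, 45 min at RT, pH 7.2 TEA buffer. No-enzyme wells served as controls, and data were normalized before concentration-response fitting.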
FBPA Giardia inh – blocks Giardia fructose-bisphosphate aldolase activity. A8B2U2. purified Giardia FBPA. Potency, µM (titrated, usually from 59.6 µM), without a hit: at the highest dose activity, negative = inhibition, most hits filed as inhibitors. 290,000 compounds, 0.71% hits. AID 2451; note: potency is the fitted concentration of half-maximal effect; % is set by controls: 0 for no effect and ±100 for the full control effect; nearly all actives have a fitted effect of over 55% in size
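40 nM FBPA preincubated 10 min at RT with compound (up to 57.5 uM final), then substrate plus GAPDH/TPI/NAD/arsenate coupling and diaphorase/resazurin added. Fluorescence read after 20 min at RT, 525/598 nm.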
Shiga inhibitor – Shiga toxin inhibition; Vero cells, Shiga toxin protein synthesis inhibition reporter; inhibition, % at 38.7 µM; 290,000 compounds, 9.2% hits; in the data active = inhibition mostly above about 28%, no sharp cut-off; inactive = mostly below about 43%; note: 0% is about no effect
RE007 growth inh – less growth of the S. pombe RE007 Vpr strain; S. pombe RE007 Vpr strain, BacTiter-Glo ATP luminescence, 24 h; Potency, µM (top dose mostly 92.2 µM), for the others: top-dose activity change, negative = less growth, actives largely listed as inhibitors; 360,000 compounds, 0.21% hits; AID 651644; active = well fitted falling curve with a large enough effect; inconclusive = small, poorly fitted or top-dose-only effect; inactive = no such curve, though single readings can be large or run the other way; note: potency is the fitted concentration of half-maximal effect; % is set by controls: 0 for no effect and ±100 for the full control effect; nearly all actives have a fitted effect of over 50% in size
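Fission yeast strain RE007, carrying one chromosomally integrated HIV-1 vpr copy, was seeded at OD 0.01 in PMG+AL medium with 23 nL pinned compound. After 24 h at 30 °C and 99% humidity, viability was read by BacTiter-Glo luminescence.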
Cycloheximide cs – counter-screen for Shiga toxin inhibitors: cycloheximide protein synthesis inhibition. 300,000 compounds, 12% hits. max response, %. cell reporter, cycloheximide protein synthesis inhibition counterscreen; in the data active = max response mostly above about 13%, no sharp cut-off; inactive = mostly below about 14%; note: read at 38.3 µM for the half of the compounds with a filed dose; 0% is about no effect
* hit, by the source's call; ? = inconclusive; · = not tested or not shown; [ ] = dose if it differs, or a comment. Unless noted, calls come from the whole dose curve; as a rule, active = well fitted curve in the direction sought with a large enough effect; inconclusive = small, poorly fitted or top-dose-only effect, or another doubt; inactive = no such curve, though single readings can be large; an effect the other way counts as inactive or inconclusive.

SMILES	LmPK inh	TbPYK inhibitor	FBPA Giardia inh	Shiga inhibitor	RE007 growth inh	Cycloheximide cs
CC(C)NC(=O)c1cc(-c2ccc(Br)cc2)on1	-1%	?	3%	122*	-11%	49*
COCCN1CN=C(Nc2nc3ccccc3s2)NC1	5%	6%	0%	31*	-1%	21*
CCOCCCN1C(=O)c2[nH]nc(-c3ccccc3O)c2C1c1ccc(CC)cc1 (centres undefined)	·	-1%	·	·	·	·
COC(=O)c1ccc(OS(=O)(=O)c2ccc(NC(C)=O)cc2)cc1	3%	5%	8%	11	-2%	9
O=C(Oc1oc(-c2ccco2)nc1C=Nc1ccccc1)c1ccco1	8%	?	-10%	39*	?	16*
Cc1ccc(-n2ncc3c(NCCO)ncnc32)cc1Cl	·	-11%	·	·	·	·
CCc1ccc(CSc2nc(-c3ccccc3OC)nc3c2Cc2c(CO)cnc(C)c2O3)cc1	·	-3%	·	·	·	·
Cc1ccc(C)c(NC(=O)CSc2ncc3c(n2)-c2ccccc2N(Cc2ccccc2C)S3(=O)=O)c1	·	-6%	·	·	·	·
CC1(C)NC(=O)N(CCCOc2ccc3c(c2)CCC3)C1=O	0%	0%	0%	59*	-23%	34*
Cc1nn(-c2ccccc2)c(C)c1/C=N/NC(=O)c1ccc(F)cc1	·	0%	·	·	-4%	·
O=C(CSc1ccc(F)cc1)Nc1ccc(Br)cc1	0%	2%	0%	67*	-7%	47*
Cc1ccc(SCCC(=O)NC(C)C)cc1	-6%	2%	6%	25	9%	19
CC1CCc2c(sc(NC(=O)CSc3ncn[nH]3)c2C#N)C1 (centres undefined)	6%	1%	11%	-19	9%	-3
CN(CC(=O)Nc1ccccc1Br)C(=O)CNC(=O)c1ccc(Oc2ccccc2)cc1	-5%	-1%	·	55*	20%	60*
O=C(Nc1ccc2c(c1)OCO2)c1c(Cl)nc2sccn12	1%	-2%	1%	103*	-2%	25*
CCOC(=O)C1CCN(S(=O)(=O)c2cc3c4c(c2)CC(=O)N4CCC3)CC1	·	-7%	·	·	·	·
CC(C)Cn1c(Cc2ccccc2)n[nH]c1=S	11µM*	?	-1%	13	3%	-2
NC(=O)c1ccc(C(=O)N/N=C(/Cc2ccccc2)c2ccccc2)cc1	0%	9%	-6%	22	5%	26*
Cc1ccc(-c2nc3cccnc3s2)cc1NS(C)(=O)=O	-8%	3%	-5%	62*	14%	33*
CC(=O)c1ccc(NC(=O)c2cc(C)nc3ccccc23)cc1	1%	-7%	4%	28	7%	28*
C[N+]1(C)CC[C@@H](OC(=O)[C@@](O)(c2ccccc2)C2CCCC2)C1	·	·	-4%[21.7 µM]	·	·	·
Cc1ccn2c(Nc3ccc4c(c3)OCCO4)c(-c3ccccc3O)nc2c1	·	-6%	·	·	·	·
NC(=O)C[C@@H](N)C(=O)O	·	-3%	·	·	·	·
CCCNc1oc(-c2cccc3ccccc23)nc1C#N	1%	-19%	2%	69*	-10%	22*
CSCC(=O)N1CCC(n2nccc2NC(=O)CCCc2ccccc2)CC1	-7%	-3%	·	14	-14%	21*
SMILES	LmPK inh	TbPYK inhibitor	FBPA Giardia inh	Shiga inhibitor	RE007 growth inh	Cycloheximide cs
Cc1oc2ncn(CC(C)C)c(=O)c2c1C(=O)N(Cc1ccccc1)C(C)C	·	5%	·	·	·	·
c1ccc(OCCSc2nc3ccccc3o2)cc1	-5%	-8%	-3%	99*	-9%	22*
COc1cccc(N=c2oc3ccc(OC)cc3cc2-c2nc3ccccc3[nH]2)c1	-12%	0%	7%	94*	-14%	40*
Cc1ccccc1CCNC(=O)c1ccc2c(c1)c(C)c(C)n2C	·	-5%[15.4 µM]	·	·	·	·
Cc1c(C(=O)OCC(=O)N2CC(C)CC(C)C2)oc2ccccc12 (centres undefined)	·	4%	·	·	6%	·
COc1cccc2cc(-c3ccccc3)oc12	·	2%	·	·	-9%	·
O=S(=O)(O)c1cccc2cccnc12	·	·	·	-4	·	11
COc1ccc(CNC(=O)c2ccc(Br)cc2)cc1	3%	·	1%	63	·	13*
Cc1cccc(CC(=O)c2c[nH]c3ccccc23)c1	1%	3%	1%	51*	7%	17
CCOc1ccccc1NC(=O)/C(C#N)=C/c1c(C)nn(-c2ccc(F)cc2)c1Cl	-4%	2%	3%	85*	-2%	47*
O=C(Nc1ccc2ncccc2c1)c1cccc(Br)c1	-1%	-10%	?	47*	-17%	39*
CCOc1ccc(S(=O)(=O)Nc2cc(SCC(=O)O)c(O)c3ccccc23)cc1	20µM*	?	6.3µM*	6	-29%	15
COC(=O)c1ccc(NC(=S)NC2CC3CCC2C3)cc1 (centres undefined)	2%	-13%	1%	104*	-7%	41*
Cc1ccc2c(c1)C(c1ccccc1)N(C(=O)COc1ccc(Cl)cc1Cl)CC(=O)N2 (centres undefined)	·	-7%	·	·	·	·
Cc1ccc2c(c1)c1c(c(=O)n(-c3ccccc3C)c(=O)n1CC(=O)NCc1ccccc1)n2C	·	-3%	·	·	·	·
O=C(N/N=C/C=C\c1cccc([N+](=O)[O-])c1)c1ccccn1	2%	-8%	6%	-7	8%	7
CN(C)c1ncc2nc(-c3cc(F)cc(F)c3)c(=O)n(C[C@H]3CCCO3)c2n1	·	·	0%	·	·	·
CN1CCN(CC(=O)N(C)c2nc(-c3ccccc3)cs2)CC1	1%	-1%	10%	60*	0%	61*
Fc1ccccc1OCCn1c(=S)[nH]c2ccccc21	0%	-25%	22%	28*	3%	24*
COCCN(CCOC)c1ncnc2c1c(-c1ccccc1)cn2-c1ccc(C)c(Cl)c1	·	-1%	·	·	·	·
Oc1ccc(/C=C/c2cnccn2)cc1	-30%	3%	3%	94*	-13%	34*
CSc1nc(O)c(N=Nc2ccc(F)cc2F)c(=O)[nH]1	16µM*	-16%	-21%	54*	25µM*	30*
CCCOc1ccc(-c2cnc(SCC(N)=O)nc2N)cc1	-2%	0%	2%	22	9%	14
